Compound activity (PubChem)
Hits are enriched below; roughly 12% of the tested compounds scored in any of these assays.
Shiga toxin inh – A qHTS for Small Molecule Inhibitors of Shiga Toxin; Vero cells, Shiga toxin protein synthesis inhibition reporter; inhibition, % at 38.7 µM; 290,000 tested, 9.2% active; in the data active = inhibition mostly above about 28%, no sharp cut-off; inactive = mostly below about 43%; also: 0% is about no effect
CHX counter – Cycloheximide Counterscreen for Small Molecule Inhibitors of Shiga Toxin; 300,000 tested, 12% active; max response, %; cell reporter, cycloheximide protein synthesis inhibition counterscreen; in the data active = max response mostly above about 13%, no sharp cut-off; inactive = mostly below about 14%; also: read at 38.3 µM for the half of the compounds with a filed dose; 0% is about no effect
MARV entry inh – qHTS for inhibitors of binding or entry into cells for Marburg Virus | 300,000 tested, 1.8% active | AID 540276, 2011 | Potency, µM (top dose mostly 37.8 µM), without a hit: at the highest dose activity change, negative = inhibition, usual class: inhibitors | Marburg virus pseudotyped entry inhibition, cell reporter; calls by dose curve; tested in HEK293 cells; also: potency is read from the fitted curve at half-maximal effect; % is scaled to controls: 0 for no effect and ±100 for the full control effect
Lassa entry inh – qHTS for Inhibitors of binding or entry into cells for Lassa Virus | 300,000 tested, 1.2% active | Potency, µM (highest dose often 37.9 µM), for inactives: top-dose activity change, negative = inhibition, actives largely listed as inhibitors | Lassa virus pseudotype entry inhibition, cell reporter; calls by dose curve; tested in HEK293 cells; also: potency is read from the fitted curve at half-maximal effect; % is scaled to controls: 0 for no effect and ±100 for the full control effect; nearly all actives have a fitted effect of over 50% in size
Starred values were filed as active, the others as inactive; u = inconclusive; x = no result shown; ! = not active in a repeat; [ ] = dose if it differs, or a comment.

SMILES	Shiga toxin inh	CHX counter	MARV entry inh	Lassa entry inh
Cc1occc1C(=O)Nc1ccc(S(=O)(=O)N2CCCC2)cc1	29.0*	8.9	12.7%	-10.0%
COc1ccc(NC(=O)C23CC4CC(CC(Cl)(C4)C2)C3)cc1S(=O)(=O)N1CCOCC1	x	x	7.6%[46.1 µM]	u
COc1c(OC(C)=O)ccc(/C=C/c2ccc3cccc(OC)c3n2)c1[N+](=O)[O-]	41.3*	21.8*	u	-18.3%
CC1(C)CC(=O)c2sc(NC(=O)CN3CCCCC3)nc2C1	27.2	15.8	10.2%	17.2%
CCCc1ccc(S(=O)(=O)N2CCN(C(C)C(=O)NC3CCCC3)CC2)cc1 (stereo not drawn)	x	x	-0.5%	u
CC1CCN(C(=O)c2ccc3ccccc3c2)CC1	52.4*	39.2*	19.8%[46.1 µM]	-18.9%[46.1 µM]
Cc1ccc2occ(CC(=O)N(Cc3ccc(C(C)C)cc3)C3CCS(=O)(=O)C3)c2c1 (stereo not drawn)	x	x	u	-11.1%[46.1 µM]
COc1ccc(CCC(C)NCCc2ccc(Cl)cc2Cl)cc1 (stereo not drawn)	-9.5	-8.7	x	x
O=C(NC1CCCCCCC1)c1ccc(Br)o1	83.5*	24.9*	1.6%[46.1 µM]	1.7%[46.1 µM]
O=C(Nc1ccc(N2CCCC2)cc1)c1cc2ccccc2o1	64.8*	46.6*	x	x
O=C(O)c1cccnc1SCC(=O)N1CCCc2ccccc21	98.6*	46.8*	x	x
CCN1CCC2(CC1)Oc1c(OC)cccc1C1CC(c3cccnc3)=NN12 (stereo not drawn)	55.4*	44.4*	u	-11.3%[46.1 µM]
CC(C)C(=O)NCC(c1ccc2c(c1)OCO2)N1CCN(c2ccccc2)CC1 (stereo not drawn)	x	x	x	12.9%[46.1 µM]
O=C(NCc1ccc(Cl)cc1)N1CCc2ccccc2C1	30.3	29.0*	u	-2.2%[46.1 µM]
O=C(Nc1cccc(-c2cnc3ccccc3n2)c1)c1ccccc1	47.0	31.2	-10.9%	2.1%
CCC(=O)N1CCc2cc(Br)cc(S(=O)(=O)N3CCCC(C(=O)Nc4cccc(F)c4)C3)c21 (stereo not drawn)	x	x	-2.8%[46.1 µM]	-21.1%[46.1 µM]
Cc1cc(C)c(NC(=S)N(CCCN2CCOCC2)Cc2cccnc2)c(C)c1	-11.0	-2.8	9.1%[46.1 µM]	-1.2%
Cc1ccc(S(=O)(=O)N(C)C)cc1NC(=O)COC(=O)c1ccc2c(c1)NC(=O)CS2	13.0	-0.9	-1.5%[46.1 µM]	-4.4%
COc1ccc(CSc2nnc(-c3ccncc3)n2C)cc1F	69.7*	17.2	10.0%[46.1 µM]	15.6%[46.1 µM]
Cc1nnc(SCc2ccc3c(c2)OCO3)s1	142.5*	80.7*	18.4%	16.6%
N#CNC(=Nc1ccc(Cl)cc1)Oc1ccccc1	36.8	7.7	1.4%[46.1 µM]	-1.7%
CN(C(=O)COc1ccccc1C(=O)NCCc1ccccc1)c1ccccc1	70.5*	30.4*	u	-3.7%
O=C(COC(=O)/C=C/c1ccc(C(F)(F)F)cc1)NCC1CCCO1 (stereo not drawn)	x	x	12.5%	18.9%
O=C(NCCc1ccc2c(c1)OCCO2)c1ccccc1F	91.4*	69.7*	2.6%	u
O=C(/C=C/Nc1ccc(F)c(Cl)c1)c1ccccc1	59.0*	44.3*	x	x
SMILES	Shiga toxin inh	CHX counter	MARV entry inh	Lassa entry inh
Cc1occc1C(=O)NCc1ccccc1	30.4	0.7	12.1%	12.6%
COc1ccc(Cl)cc1NC(=O)c1cc(-c2ccccc2O)n[nH]1	12.9	10.3	u	u
CC1=Nc2cc(C(=O)O)ccc2Sc2ccc(C)cc21	35.5	20.1*	-2.6%[46.1 µM]	13.3%[46.1 µM]
CCCCOc1ccc(C2CCC(C(C)=O)C(C)C2)cc1 (stereo not drawn)	62.4*	50.5*	2.9%[46.1 µM]	-0.4%
N/C(=N\OC(=O)c1cccc(C(F)(F)F)c1)c1cnccn1	59.2*	30.3*	x	x
Cc1ccc(N=Cc2nc(-c3ccco3)oc2O)cc1	100.6*	29.4*	23.9%	u
CC(=O)N1CC(=O)N=C1SCC(=O)Nc1nc(C)c(-c2ccccc2)s1	36.9*	33.1*	-7.0%	-15.4%
C/C=C/C(O)c1ccc2ccccc2c1 (stereo not drawn)	26.2*!	20.2*!	x	x
O=C(NCc1cccs1)c1ccccc1F	12.3	12.1*	18.7%	-1.8%
CC(Oc1ccccc1)C(=O)Nc1nc2c(s1)C(=O)CC(C)(C)C2 (stereo not drawn)	-6.0	-2.3	8.9%	-11.1%
COc1ccccc1CN1CC(C(=O)NCc2cc(F)ccc2C)CCC1=O (stereo not drawn)	40.2*	31.9*	u	16.9%[46.1 µM]
CCc1nnc(NC(=O)c2ccc(Cl)c(S(=O)(=O)N3CCc4ccccc43)c2)s1	-8.2	0.6	u	-14.4%
N/C(=N\O)c1ccc(NC(=O)c2ccc(Br)o2)cc1	80.9*	45.5*	-2.7%	5.4%
COc1ccc(/C=C2\CCc3ccccc3C2=O)cc1O	42.2*	21.6*	11.2µM*	u
Cc1cccc(C(=O)Nc2ccccc2C(=O)OCC(=O)Nc2ccc(C#N)cc2)c1	54.5*	46.2*	u	2.9%
COc1cc2c(cc1NC(=O)c1cccnc1)CCCC2	22.9	19.9*	18.1%	12.7%
O=C(OCC(=O)N1CCOCC1)c1ccc(Br)cc1	60.1	19.8*	10.8%[46.1 µM]	17.5%
COc1cc(OC)cc(C(=O)Nc2ccc(-c3nc4ccccc4o3)cc2)c1	48.0*	11.6	u	-16.1%
CCOC(=O)c1sc2nc(N3CCOCC3)c3c(c2c1N)CCN(Cc1ccccc1)C3	-9.8	-4.3	u	16.4µM*
CCOC(=O)c1cnc(-c2ccccc2)nc1N	125.7*	57.3*	-24.3%	u
CCC1CCc2c(sc(NC(=O)c3ccco3)c2C(N)=O)C1 (stereo not drawn)	95.7*	30.4*	-1.5%	u
CCCc1nc(SCC(=O)N2c3ccccc3CC2C)c2c(C)c(C)sc2n1 (stereo not drawn)	-17.9	-2.5	9.2µM*	u
c1ccc(Oc2cccc(OCCn3cncn3)c2)cc1	11.2	-1.6	4.4%	11.3%
Cc1ccc(-c2[nH]ncc2/C=N/n2c(COc3ccccc3)nc3ccccc3c2=O)cc1	41.8	29.2*	u	u
O=C(O)c1cccc(-c2ccc(/C=N/Nc3ccc([N+](=O)[O-])cc3)o2)c1	53.7	17.5*	-33.2%[46.1 µM]	-9.0%
SMILES	Shiga toxin inh	CHX counter	MARV entry inh	Lassa entry inh
COc1ccc(NC(=O)C(=O)NCc2ccco2)c(OC)c1	x	x	x	21.8%[46.1 µM]
COc1ccccc1-c1cn(-c2ccccc2)c(=S)[nH]1	2.0	6.7	x	x
CN(C)c1cccc(NC(=O)CCc2ccccc2)c1	67.7*	18.0*	14.5%	22.7%
Cc1nc2nc(SCC(=O)NCCc3ccc(Cl)cc3)nn2c(C)c1Cc1c(F)cccc1Cl	x	x	x	18.9%[46.1 µM]
Cc1ccc(N2C(=O)CSC23C(=O)N(CC(=O)NC2CCCCC2)c2ccccc23)cc1 (stereo not drawn)	x	x	x	-8.5%[46.1 µM]
N/C(=N\OC(=O)Cc1ccccc1)c1cccc(Br)c1	47.6*	10.7	5.2%	27.8%
N#Cc1ccc(C(=O)Nc2nc3ccccc3[nH]2)cc1	58.9*	34.8*	10µM*	u
O=C(CSc1nnc(-c2ccco2)o1)c1ccc([N+](=O)[O-])cc1	-2.5	9.3	x	x
CCOc1cccc(Nc2nn(-c3ccc(OC(F)(F)F)cc3)nc2C(C)=O)c1	x	x	-1.0%[46.1 µM]	u
CC(C)CCn1c(SCc2c(F)cccc2Cl)nc2ccsc2c1=O	x	x	x	-9.6%[46.1 µM]
Cc1cccc(C(C)C)c1NC(=O)c1ccc2c(c1)CCCN2S(C)(=O)=O	x	x	-12.6%[46.1 µM]	13.5%[46.1 µM]
c1ccc(C2=Nc3ccccc3SC2c2nc3ccccc3[nH]2)cc1 (stereo not drawn)	86.8*	36.3*	x	x
CCCCC1=NN(C(=O)c2cocc2C)C(O)(C(F)(F)F)C1 (stereo not drawn)	32.3*	20.4*	1.4%	u
COc1ccc(OCC(=O)O/N=C(\N)Cc2cccs2)cc1	63.5*	21.9*	u	7.6%
